Screens: PubChem, several laboratories
Compounds with a hit are over-represented: about 4% of the library has one in this group of screens.
Mdm2-MdmX inh: human Mdm2/MdmX binding inhibition | SaOS-2 split-luciferase Mdm2/MdmX complementation, luminescence | inhibition, % at 8 µM | 3% of 330,000 active;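 active means inhibition of at least 50% at 8 µM in the primary screen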
Target sequence (O15151 whole entry, looked up): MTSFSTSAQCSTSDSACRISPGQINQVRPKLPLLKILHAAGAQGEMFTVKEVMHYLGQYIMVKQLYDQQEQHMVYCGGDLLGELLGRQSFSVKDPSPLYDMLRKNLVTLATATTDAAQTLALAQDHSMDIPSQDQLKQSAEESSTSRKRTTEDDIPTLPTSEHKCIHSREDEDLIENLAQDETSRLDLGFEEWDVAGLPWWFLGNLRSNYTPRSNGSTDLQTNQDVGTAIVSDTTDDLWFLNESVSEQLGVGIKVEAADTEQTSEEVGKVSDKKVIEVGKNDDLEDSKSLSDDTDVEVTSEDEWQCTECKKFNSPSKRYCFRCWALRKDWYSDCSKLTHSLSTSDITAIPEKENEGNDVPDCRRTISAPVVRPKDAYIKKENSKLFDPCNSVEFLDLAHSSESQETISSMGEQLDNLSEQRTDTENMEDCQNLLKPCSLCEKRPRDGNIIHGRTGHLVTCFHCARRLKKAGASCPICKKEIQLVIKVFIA
Target sequence (Q00987 whole entry, looked up): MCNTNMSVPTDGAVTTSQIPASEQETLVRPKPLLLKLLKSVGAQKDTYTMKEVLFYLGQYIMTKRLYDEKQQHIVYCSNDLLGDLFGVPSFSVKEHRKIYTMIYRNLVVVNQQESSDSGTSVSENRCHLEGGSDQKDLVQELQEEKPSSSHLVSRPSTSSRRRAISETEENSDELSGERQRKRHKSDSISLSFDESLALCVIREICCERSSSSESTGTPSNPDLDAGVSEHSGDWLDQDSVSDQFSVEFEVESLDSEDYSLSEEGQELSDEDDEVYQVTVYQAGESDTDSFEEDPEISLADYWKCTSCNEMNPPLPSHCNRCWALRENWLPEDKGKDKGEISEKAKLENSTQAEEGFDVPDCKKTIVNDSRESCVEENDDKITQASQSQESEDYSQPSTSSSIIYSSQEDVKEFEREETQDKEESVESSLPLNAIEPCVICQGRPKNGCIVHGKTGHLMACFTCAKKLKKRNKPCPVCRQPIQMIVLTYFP
Jurkat NFkB inh: lowers PMA/ionomycin-induced NF-kB signal in Jurkat cells; PMA/ionomycin-induced NF-kB luciferase reporter, luminescence; 0.53% of 330,000 active; inhibition, % at 4 µM; in the data active means inhibition above about 50%
Gli-Sufu block: Gli-Sufu pathway antagonism; inhibition, % at 5 µM; AID 588413; Sufu-KO-LIGHT fibroblasts, Gli luciferase reporter luminescence; 0.74% of 340,000 active;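 active means inhibition above about 55%, limit read from the data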
Beta apoptosis: beta cell apoptosis inhibition | protection from apoptosis, % (concentration not given with the values) | INS-1E cytokine-induced death, ATP luminescence, 48 h; percent of positive-control rescue, neutral wells zero | 0.8% of 300,000 active | AID 435005;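 active means Every replicate reaches about 75%, or at least half do and their mean reaches it too, limit read from the data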;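 further: higher means more ATP so stronger rescue from cytokine killing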
697 NFkB inh: lowers PMA/ionomycin-induced NF-kB signal in 697 B cells | AID 435022 | 697 B-cell NF-kB luciferase reporter, 16 h | inhibition, % at 4 µM | 0.33% of 330,000 active; in the data active means inhibition above about 35%
697 NFkB conf: inhibitors of the PMA/ionomycin-induced NF-kB reporter in 697 B cells, retest. shares compounds with 697 NFkB inh. 697 B-cell NF-kB luciferase, 16 h. inhibition, % at 4 µM. 35% of 2,000 active; in the data active means inhibition mostly above about 28%, no sharp cut-off; inactive means mostly below about 22%
Mdm2 MdmX conf: confirmation of human Mdm2/MdmX interaction inhibitors; shares compounds with Mdm2-MdmX inh; Mdm2-MdmX binding, luminescent assay; inhibition, % at 8 µM; 55% of 10,000 active; AID 489028; in the data active means inhibition above about 40%
FLuc counter: counter-screen for Mdm2/MdmX inhibitors: full-length luciferase. shares compounds with Mdm2-MdmX inh. SaOS-2 full-length luciferase counterscreen, luminescence. inhibition, % at 8 µM. 77% of 6,200 active;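 active means mean inhibition at 8 µM reaching about 37%, which flags the compound as non-specific, limit read from the data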;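 further: p53-null SaOS-2 cells with luciferase driven by a doxycycline-inducible promoter; compound on cells about two nights before reading with doxycycline added after day one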
Gli antag conf: Gli-SUFU antagonism confirmation, single concentration; shares compounds with Gli-Sufu block; Sufu-KO-LIGHT cells, Gli luciferase reporter, luminescence; inhibition, % at 5 µM; 40% of 2,500 active; AID 602428;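 active means mean inhibition at 5 µM reaching about 45%, limit read from the data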
Gli cytotox: counter-screen for Gli-SUFU antagonists: cytotoxicity; shares compounds with Gli-Sufu block; Sufu-KO-LIGHT cells cytotoxicity, ATP luminescence; cytotoxicity, % at 5 µM; 32% of 2,500 active; AID 651994;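 active means mean cytotoxicity at 5 µM above about 25%, limit read from the data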;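 further: cells exposed to compound overnight for roughly 16 to 18 hours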
Wnt3a counter: counter-screen for Gli-SUFU antagonists: Wnt3a reporter inhibition. shares compounds with Gli-Sufu block. Wnt-LIGHT cells, Wnt3a-driven luciferase reporter, luminescence. inhibition, % at 6.25 µM. 20% of 2,500 active. AID 651995;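 active means mean inhibition above about 25%, limit read from the data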
Hits are given with their value; n = inactive; x = not tested or not shown.

SMILES	Mdm2-MdmX inh	Jurkat NFkB inh	Gli-Sufu block	Beta apoptosis	697 NFkB inh	697 NFkB conf	Mdm2 MdmX conf	FLuc counter	others
CCOC(=O)Nc1ccc2c(c1)N(C(=O)CNC)c1ccccc1CC2	n	n	n	n	n	x	x	x	Gli antag conf=n;Gli cytotox=n;Wnt3a counter=n
Cc1nc2c(-c3ccccc3)cnn2c(N)c1-c1ccccc1	82.9	n	55.8	n	n	n	77.3	147.8
C/C(=N\Nc1ccc(Cl)c(C(=O)O)c1)c1ccccn1	n	n	n	n	n	x	x	x
COc1ccc2nc(C)cc(Sc3nc4ccccc4s3)c2c1	78	n	n	n	42	38	n	x
CCOC(=O)C1CCCN(C2CCN(Cc3nc(Cc4ccccc4)no3)CC2)C1 (configuration not stated)	n	n	n	n	n	x	x	x	Gli antag conf=n;Gli cytotox=n;Wnt3a counter=n
O=C(CSc1nnc(C2CC2)n1C1CC1)c1ccccc1F	n	n	n	n	n	x	x	x
COc1ccc(C(=O)Nc2nc3c(s2)CCCC3)cc1S(=O)(=O)N1CCCc2ccccc21	90.7	n	n	n	n	n	89.7	n
O=C(CN(Cc1ccccc1)C(=O)CCC(=O)Nc1nccs1)NCC1CCCO1 (configuration not stated)	n	n	n	n	n	x	x	x	Gli antag conf=n;Gli cytotox=n;Wnt3a counter=n
COc1ccc(C)cc1NS(=O)(=O)c1ccc(NC(=O)CN(c2cc([N+](=O)[O-])ccc2C)S(C)(=O)=O)cc1	70.3	n	n	112.0	38.3	n	63.3	51.0
CCOc1ccc(-c2cc(CCCC(=O)NCCCOC)no2)cc1	n	n	n	n	53	32	x	x
Cc1cc(Cl)c(OCCCCNC(C)(C)C)c(Br)c1	n	n	x	n	n	x	x	x
CCSc1ncc(Cl)c(C(=O)Nc2sc3c(c2C(=O)NCc2cccnc2)CCCC3)n1	60.3	n	n	x	38.0	24.6	n	x
CC(C)(C)c1ccc(-n2ncc3c2CCCC3NC(=O)C2(C(N)=O)CC2)cc1 (configuration not stated)	n	n	76	78	43	83	x	x	Gli antag conf=65;Gli cytotox=30;Wnt3a counter=n
COc1ccc2nc(C)cc(SCC(=O)NNC(=O)COc3ccccc3)c2c1	n	n	n	n	n	x	x	x
COc1ccc(C(=O)N/N=C/c2sc(N3CCOCC3)nc2-c2ccccc2)cc1OC	n	n	n	n	41	32	x	x
COc1cc(NC(=O)c2ccc([N+](=O)[O-])cc2)c(OC)cc1NC(=O)CC(C)C	n	n	n	n	n	x	x	x
Cc1ccc(C(=O)OCC(=O)NC2CCCC(C)C2C)cc1S(=O)(=O)N1CCCCC1 (configuration not stated)	n	n	n	n	n	x	x	x
O=C1CCC2S/C(=C/Nc3ccc(C(F)(F)F)cc3)C(=O)N12 (configuration not stated)	n	n	58	n	81	49	x	x	Gli antag conf=60;Gli cytotox=n;Wnt3a counter=106
COc1ccc(/C=C2\SC(=S)N(CCC(=O)Nc3cccc(O)c3)C2=O)cc1	n	n	n	x	47	54	x	x
CCc1nnc(NC(=O)CCC(=O)NCC2CCCO2)s1 (configuration not stated)	n	n	n	n	n	x	x	x	Gli antag conf=n;Gli cytotox=n;Wnt3a counter=n
O=C(NC1=NCCS1)c1ccc([N+](=O)[O-])cc1Cl	n	n	n	n	n	x	x	x
CCOC(=O)C1CCCCN1C(=O)CCc1c(C)nc2cc(-c3ccccc3)nn2c1C (configuration not stated)	n	n	n	n	35	n	x	x
O=C(CSc1nc2ccccc2n1-c1ccccc1)Nc1ncc(Cl)cc1Cl	87.6	n	n	n	n	n	81.0	n
O=C(Cc1coc2ccc3ccccc3c12)Nc1nnc(C2CC2)s1	74	n	n	n	n	n	83	38
Brc1ccc(Nc2nc(-c3cccnc3)cs2)cc1	n	n	n	n	n	x	x	x
SMILES	Mdm2-MdmX inh	Jurkat NFkB inh	Gli-Sufu block	Beta apoptosis	697 NFkB inh	697 NFkB conf	Mdm2 MdmX conf	FLuc counter	others
COc1cc(NC(=S)NC(=O)c2ccc(C(C)(C)C)cc2)ccc1NC(=O)c1cccs1	89.7	n	n	n	n	n	68.1	n
CCOC(=O)Cn1c(-c2nonc2NC(=O)c2ccccc2F)nc2ccccc21	91.0	n	n	n	n	n	93.4	n
Cc1cc(CN2CCN(CC(=O)Nc3cc(C(F)(F)F)ccc3-n3cncn3)CC2)no1	n	n	n	n	n	x	x	x
C[C@H](CO)N1C[C@H](C)[C@@H](CN(C)C)Oc2c(NS(=O)(=O)c3ccc(F)cc3)cccc2C1=O	n	n	n	n	n	x	x	x
OCCC1CN(Cc2ccccc2O)CCN1CCCc1ccccc1 (configuration not stated)	n	n	n	n	n	x	x	x	Gli antag conf=n;Gli cytotox=n;Wnt3a counter=n
COc1cccc(C(=O)Nc2cc(NC(=O)c3cccs3)ccc2C)c1OC	n	n	n	n	n	x	x	x
CC(C)CC(C(=O)NC(C)(C)C)N(Cc1ccccc1Cl)C(=O)c1snc(C(N)=O)c1N (configuration not stated)	n	n	n	n	n	x	x	x
COc1ccc2[nH]c3c(c2c1)CCN1C(=O)C(CC(=O)NCc2ccco2)C[C@H](C(=O)N(C(C)C)C(C)C)[C@@]31C (some centres not stated)	n	x	n	x	n	x	x	x
COc1ccc(CCNC(=O)CCCn2nc(C)c([N+](=O)[O-])c2C)cc1OC	n	n	n	n	n	x	x	x
CCCCn1c(N)c(N(CCC(C)C)C(=O)CSc2nncn2-c2ccccc2)c(=O)[nH]c1=O	n	n	n	x	n	x	x	x
CCCOc1ccccc1/C=C1\SC(N2CCCCC2)=NC1=O	86	n	n	x	n	n	62	64
CCOc1ccc(C(C)=O)cc1Cn1nc(C(=O)O)c2ccccc2c1=O	n	n	n	x	35	n	x	x
COc1ccc(-c2cc(C(=O)N3CCOCC3)c3ccccc3n2)cc1OC	n	n	n	n	n	x	x	x
CCOC(=O)C1(CCOc2ccccc2)CCN(Cc2cccc(-n3cccn3)c2)CC1	n	n	n	n	n	x	x	x	Gli antag conf=n;Gli cytotox=n;Wnt3a counter=n
Cc1cc2ccccn2c1C(=O)c1ccc(NN)c([N+](=O)[O-])c1	62	n	n	n	45	42	n	x
O=C1CC(c2ccc3c(c2)OCO3)Sc2nc3ccccc3n21 (configuration not stated)	54	n	n	n	n	n	67	169
